{"source": "the OligoGym collection", "data": [{"molecular_target": "MON2", "test": "pooled miR-30 sensor sort-seq; sequence = guide strand", "settings": "shRNA", "values": [{"sequence": "TAGAAAATCTGTCACAACCAAC", "sensor-assay potency score (higher = more potent)": -1.49}, {"sequence": "TTGTTCTATAATATCTCTGTGT", "sensor-assay potency score (higher = more potent)": -0.519}, {"sequence": "TTGAATAGAGAGATTATCTGGA", "sensor-assay potency score (higher = more potent)": 0.727}, {"sequence": "TACAATATCACGAAAAACCTTG", "sensor-assay potency score (higher = more potent)": -0.21}, {"sequence": "TTCTTCAAGACTATTCTCCATT", "sensor-assay potency score (higher = more potent)": -0.51}]}, {"molecular_target": "MOV10", "test": "pooled miR-30 sensor sort-seq; sequence = guide strand", "settings": "shRNA", "values": [{"sequence": "TATTCCTGCAGCTTCTTCTTGG", "sensor-assay potency score (higher = more potent)": 0.321}, {"sequence": "TAACGTGACAGTCTTGCCGGTG", "sensor-assay potency score (higher = more potent)": -0.472}, {"sequence": "AAGCTGATCTTGAAGTCGCGGT", "sensor-assay potency score (higher = more potent)": 0.0595}, {"sequence": "TTGAGTTTCACATCTGAGGGCA", "sensor-assay potency score (higher = more potent)": 0.674}, {"sequence": "TTTCTTTACAGAACTCCAGGAA", "sensor-assay potency score (higher = more potent)": -0.0759}, {"sequence": "TTCTTCTACTGAACCCACCTTC", "sensor-assay potency score (higher = more potent)": -0.0526}, {"sequence": "TTGATCTCTGCGATCTCCTTAG", "sensor-assay potency score (higher = more potent)": -0.607}, {"sequence": "TTGAAGGTAAAGTTCACCTTGA", "sensor-assay potency score (higher = more potent)": 0.564}, {"sequence": "TTCAGGTAGGAAGTCACTGTGG", "sensor-assay potency score (higher = more potent)": -0.627}, {"sequence": "TTAATTGCCTCCACTAACGTGA", "sensor-assay potency score (higher = more potent)": 0.283}, {"sequence": "TTCACCTTGAAGGTCAGCCCAT", "sensor-assay potency score (higher = more potent)": -0.593}, {"sequence": "TTGTACAGGGAGTTGTAGGTGA", "sensor-assay potency score (higher = more potent)": 0.0022}]}, {"molecular_target": "MPDU1", "test": "pooled miR-30 sensor sort-seq; sequence = guide strand", "settings": "shRNA", "values": [{"sequence": "TTTCACAGTCTGTCCTCTGTAG", "sensor-assay potency score (higher = more potent)": 0.208}, {"sequence": "TAGTGCATGACCAGGAAGCAGA", "sensor-assay potency score (higher = more potent)": -0.943}, {"sequence": "TCCTCTGTAGTGCATGACCAGG", "sensor-assay potency score (higher = more potent)": -1.87}, {"sequence": "TTTCTCAGGTAAAAGAATCGGC", "sensor-assay potency score (higher = more potent)": 0.459}, {"sequence": "TAAAAGAATCGGCACGAGCAGC", "sensor-assay potency score (higher = more potent)": -0.833}, {"sequence": "TTTCTAAGGATCTGGATCCATC", "sensor-assay potency score (higher = more potent)": -1.09}, {"sequence": "TTACACAGCTGGAAATTGCTGC", "sensor-assay potency score (higher = more potent)": 0.224}, {"sequence": "TTCCACTAAAAGAAAACCCTGG", "sensor-assay potency score (higher = more potent)": 0.439}, {"sequence": "ATGCTGTAGACCATGGTCCCAG", "sensor-assay potency score (higher = more potent)": -1.15}, {"sequence": "TTGGTCGTAGCATTTCTCAGGT", "sensor-assay potency score (higher = more potent)": 0.125}, {"sequence": "TAATAGTACATGTACAGGGCTT", "sensor-assay potency score (higher = more potent)": -0.0728}, {"sequence": "TGAATGGAAGTGAAGATTCGGG", "sensor-assay potency score (higher = more potent)": -0.586}]}, {"molecular_target": "MPG", "test": "pooled miR-30 sensor sort-seq; sequence = guide strand", "settings": "shRNA", "values": [{"sequence": "TGCTCTAGCTGGTCGCTGCTTC", "sensor-assay potency score (higher = more potent)": -0.856}, {"sequence": "TTCTTTTGCCCCATCCGTCGGC", "sensor-assay potency score (higher = more potent)": -0.549}, {"sequence": "TTCATGCAGAAGTACATGCCGT", "sensor-assay potency score (higher = more potent)": -0.872}, {"sequence": "TCGACCACACTGACCCAGGGGC", "sensor-assay potency score (higher = more potent)": -0.746}, {"sequence": "TAAATGATGTACACGTACAGGG", "sensor-assay potency score (higher = more potent)": -0.261}, {"sequence": "TCTAGCTGGTCGCTGCTTCTTT", "sensor-assay potency score (higher = more potent)": -0.646}, {"sequence": "TCTGTCGACCACACTGACCCAG", "sensor-assay potency score (higher = more potent)": -0.682}, {"sequence": "TAGCTGGTCGCTGCTTCTTTTG", "sensor-assay potency score (higher = more potent)": -2.15}, {"sequence": "AAGAACTCCAACCCCAGTCGGG", "sensor-assay potency score (higher = more potent)": -0.896}, {"sequence": "TCATGCAGAAGTACATGCCGTA", "sensor-assay potency score (higher = more potent)": 0.083}, {"sequence": "TACAGCTTCATCCTGTGCCAGG", "sensor-assay potency score (higher = more potent)": -1.03}]}]}
